Many of the other results were omitted from the sample, so hits are more common in it than they were.
LmPK inhibitor – inhibitors of Leishmania mexicana pyruvate kinase; AID 1721; Potency, µM (highest dose often 57.5 µM), without a hit: top-dose activity change, negative = inhibition, most hits filed as inhibitors; purified LmPK, Kinase-Glo ATP luminescence, 1 h; 0.37% of 290,000 active; also: potency is read from the fitted curve at half-maximal effect; % is scaled to controls: 0 for no effect and ±100 for the full control effect
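Purified LmPK (0.1 nM) with 0.5 mM PEP and 0.1 mM ADP in imidazole buffer pH 7.2 with MgCl2/KCl, 1 h at room temperature. ATP formed was read by luciferase luminescence and normalized to no-enzyme and uninhibited controls.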
Tb PYK inh – T. brucei pyruvate kinase inhibition | TbPYK enzyme, Kinase-Glo Plus ATP luminescence, 45 min | Potency, µM (titrated, usually from 76.8 µM), for the others: top-dose activity, negative = inhibition, most hits filed as inhibitors | AID 624173 | Q57TT1 | 0.12% of 410,000 active; also: potency is read from the fitted curve at half-maximal effect; % is scaled to controls: 0 for no effect and ±100 for the full control effect; nearly all actives have a fitted effect of over 50% in size
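Enzyme and substrate buffer are dispensed first and compound is pin-transferred. ADP at 130 uM final then starts the reaction, which runs 45 min at room temperature. Detection reagent is added for 10 min before luminescence is imaged.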
Cycloheximide cs – counter-screen for Shiga toxin inhibitors: cycloheximide protein synthesis inhibition. 12% of 300,000 active. AID 2314. cell reporter, cycloheximide protein synthesis inhibition counterscreen. max response, %; in the data active = max response mostly above about 13%, no sharp cut-off; inactive = mostly below about 14%; also: read at 38.3 µM for the half of the compounds with a filed dose; 0% is about no effect
Shiga inhibitor – inhibitors of Shiga toxin in Vero cells. AID 2315. inhibition, % at 38.7 µM. Vero cells, Shiga toxin protein synthesis inhibition reporter. 9.2% of 290,000 active; in the data active = inhibition mostly above about 28%, no sharp cut-off; inactive = mostly below about 43%; also: 0% is about no effect
Giardia FBPA inh – blocks Giardia fructose-bisphosphate aldolase activity. A8B2U2. purified Giardia FBPA. Potency, µM (top dose mostly 59.6 µM), without a hit: at the highest dose activity, negative = inhibition, most hits filed as inhibitors. 0.71% of 290,000 active. AID 2451; also: potency is read from the fitted curve at half-maximal effect; % is scaled to controls: 0 for no effect and ±100 for the full control effect; nearly all actives have a fitted effect of over 55% in size
Target sequence (A8B2U2 whole entry, looked up): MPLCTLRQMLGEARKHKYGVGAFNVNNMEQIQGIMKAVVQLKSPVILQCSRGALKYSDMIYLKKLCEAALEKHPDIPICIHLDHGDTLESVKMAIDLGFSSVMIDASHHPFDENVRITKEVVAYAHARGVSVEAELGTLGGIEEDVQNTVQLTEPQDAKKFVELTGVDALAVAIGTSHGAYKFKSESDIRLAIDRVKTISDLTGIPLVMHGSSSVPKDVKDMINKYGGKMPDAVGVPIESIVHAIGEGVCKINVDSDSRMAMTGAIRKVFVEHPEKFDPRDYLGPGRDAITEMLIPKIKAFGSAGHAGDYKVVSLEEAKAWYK
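40 nM FBPA preincubated 10 min at RT with compound (up to 57.5 uM final), then substrate plus GAPDH/TPI/NAD/arsenate coupling and diaphorase/resazurin added. Fluorescence read after 20 min at RT, 525/598 nm.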
RE007 growth inh – less growth of the S. pombe RE007 Vpr strain | S. pombe RE007 Vpr strain, BacTiter-Glo ATP luminescence, 24 h | Potency, µM (series often up to 92.2 µM), for inactives: at the highest dose activity change, negative = less growth, actives largely listed as inhibitors | 0.21% of 360,000 active; active = well fitted falling curve with a large enough effect; inconclusive = small, poorly fitted or top-dose-only effect; inactive = no such curve, though single readings can be large or run the other way; also: potency is read from the fitted curve at half-maximal effect; % is scaled to controls: 0 for no effect and ±100 for the full control effect; nearly all actives have a fitted effect of over 50% in size
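Fission yeast strain RE007, carrying one chromosomally integrated HIV-1 vpr copy, was seeded at OD 0.01 in PMG+AL medium with 23 nL pinned compound. After 24 h at 30 °C and 99% humidity, viability was read by BacTiter-Glo luminescence.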
* marks the source's active call; other numbers are inactive results; ? = inconclusive; nt = no result given; [ ] = another dose, or the depositor's remark. Unless noted, calls follow the shape of the dose curve; as a rule, active = well fitted curve in the direction sought with a large enough effect; inconclusive = small, poorly fitted or top-dose-only effect, or another doubt; inactive = no such curve, though single readings can be large; an effect the other way counts as inactive or inconclusive.

SMILES	LmPK inhibitor	Tb PYK inh	Cycloheximide cs	Shiga inhibitor	Giardia FBPA inh	RE007 growth inh
CC(=O)Nc1cccc(-c2cc(-c3c(Cl)cccc3Cl)no2)c1	5%	2%	-3	4	-9%	-7%
CCOC(=O)c1ccc2nc(NC(=O)C(C)C)sc2c1	-2%	1%	44*	59*	-1%	13%
CCCNC(=O)Cn1c(=O)/c(=C/c2ccc(-c3ccc([N+](=O)[O-])cc3)o2)s/c1=C\C(=O)C(C)(C)C	nt	-4%	nt	nt	nt	-12%
COCCN(CCOC)c1ncnc2c1cnn2-c1ccc(Cl)cc1	2%	-2%	60*	76*	0%	17%
O=C(NC(=S)N1CCCCC1)c1cccnc1	0%	-6%	-3	-8	?	19%
CCC(Sc1nc2ccccc2c(=O)[nH]1)C(=O)Nc1ccc(C(C)=O)cc1 (configuration not stated)	6%	2%	32*	59*	0%	11%
COCCNC(=O)C(=O)N/N=C/c1ccccc1C(F)(F)F	3%	5%	1	12	1%	0%
Cc1c(Cl)cccc1-n1c(-c2cccnc2)n[nH]c1=S	?	7.1µM*	-3	-3	-9%	-9%
COC(=O)C(CC(=O)c1ccccc1)CC(=O)c1ccccc1	3%	-10%	17*	43*	9%	-3%
O=C(NC(Cc1ccccc1)C(=O)N1CCCCC1)c1ccccc1 (configuration not stated)	nt	2%	nt	nt	nt	1%
O=C(/C=C/c1ccc(Cl)cc1)N1CCN(c2c(Cl)cccc2[N+](=O)[O-])CC1	5%	-10%	-5	20	-3%	8%
COc1ccc(/C=N\Nc2ccccc2[N+](=O)[O-])c(C(=O)O)c1OC	-18%	2%	50*	88*	17%	-9%
COCCN1Cc2cc3cc(C)ccc3nc2SC1=Nc1ccc(OC)cc1	2%	-3%	15*	64*	-15%	-20%
COc1ccc(-c2n[nH]c(=S)n2-c2ccc(C)cc2)cc1	2µM*	?	-8	8	1%	19%
O=C(Nc1nc2ccccc2[nH]1)c1cccc(Cl)c1	-7%	-1%	44*	91*	3%	14%
OCC#CCSc1nnc(-c2ccccc2Br)o1	-4%	-10%	27*	38	-1%	-9%
CCc1c(C)c2ccc(O)c(CN3CCN(c4cc(Cl)ccc4C)CC3)c2oc1=O	nt	-6%	nt	nt	nt	nt
O=C(O)CSc1ncnc2nc[nH]c12	-5%	-10%	-7	-17	0%	-19%
COc1ccc(-n2cnc3cc(NCc4cccs4)ccc32)cc1	4%	-18%	51*	100*	-20%	?
Fc1ccccc1-c1nnc2ccc3ccccc3n12	5%	3%	-4	nt	-15%	-10%
Cc1sc(NC(=O)c2cccs2)c(C(N)=O)c1C	-8%	-1%	40*	62	-6%	-5%
COc1ccc(N2CC(NC(=O)C(=O)c3c[nH]c4ccccc34)CC2=O)cc1 (configuration not stated)	nt	6%	nt	nt	nt	nt
COc1ccc(-c2nnnn2CCc2ccccc2)cc1	3%	1%	19*	23	2%	-12%
O=C(NN=Cc1ccc2c(c1)OCO2)NN=Cc1ccc2c(c1)OCO2	nt	-8%	nt	nt	nt	-9%
COc1cc(CNCc2ccccn2)ccc1OCc1cccc(Cl)c1	-1%	-8%	25*	73	?	-7%
SMILES	LmPK inhibitor	Tb PYK inh	Cycloheximide cs	Shiga inhibitor	Giardia FBPA inh	RE007 growth inh
Cc1cccc(Nc2ccccc2C(=O)OCC(=O)NCc2ccco2)c1C	0%	-1%	19	30	0%	-2%
COc1ccc(C2=NS(=O)(=O)N(C)C(C(=O)Nc3ccc(C(C)=O)cc3)=C2)cc1OC	5%	-2%	-4	-5	0%	12%
COCC1CCN(C(=O)c2cc(COc3ccccc3SC)on2)C1 (configuration not stated)	3%	-11%	-4	-9	5%	-7%
CN(C(=O)c1cc2sccc2n1C)C1CCCCC1	1%	12%	42*	99*	-3%	-10%
O=C(CC1=NCCNC(c2ccccc2)C1)c1ccccc1O (configuration not stated)	9%	4%	32*	36*	24%	-5%
CC(/C=C/c1ccccc1)=N\Nc1nc(C)cc(C)n1	-2%	-1%	33*	44*	-22%	-15%
Cc1ccccc1C(=O)Nc1ccc(N2CCCC2)cc1	?	?	35*	57*	?	-11%
COc1ccc(-c2nnc3n2N=C(c2c(OC)cccc2OC)CS3)c(OC)c1	nt	nt	12	4	12%	nt
COc1cc(SC)ccc1C(=O)Nc1ccc(C)cc1	0%	0%	36*	69*	-28%	-19%
S=C(N/N=C/c1ccco1)NC1CC2CCC1C2 (configuration not stated)	-1%	9%	44*	73*	24%	-13%
COc1ccc(N2CCN(C(=O)COC(=O)[C@@H](NC(=O)OCc3ccccc3)C(C)C)CC2)cc1	nt	-6%	nt	nt	nt	8%
CCC(=O)N1CCC1(C)C(=O)Nc1ccc2c(c1)OCO2 (configuration not stated)	nt	-2%	nt	nt	nt	9%[18.4 µM]
O=C(c1ccccc1)c1c2c(cc3sc4ccccc4[n+]13)-c1cccc3cccc-2c13	3%	-4%	27*	38*	-10%	9%
CCC(Oc1ccccc1OC)C(=O)Nc1ccc2c(c1)OCCO2 (configuration not stated)	-10%	-3%	16*	27	nt	-5%
Cc1ccccc1Nc1nnc(-c2ccc(C)c(S(=O)(=O)N3CCCCC3)c2)c2ccccc12	nt	2%	nt	nt	nt	nt
Cc1ccc(-c2cn3c(=O)cc(C)[nH]c3n2)cc1	0%	-14%	26*	49	-4%	1%
COCCN(Cc1ccc(OC)cc1)c1c(C)nc2ccc(C(=O)NCCc3c[nH]c4ccccc34)cn12	nt	-3%	nt	nt	nt	2%
CCCCC1CCC(c2nc(-c3ccccn3)no2)CC1 (configuration not stated)	-10%	2%	56*	178*	4%	?
CCC(=O)N1CCN(c2ccc(NC(=O)COc3ccccc3Cl)cc2)CC1	0%	7%	-2	-21	4%	-16%
O=C(CC1COc2ccccc2O1)NCc1ccccc1 (configuration not stated)	2%	-2%	-2	11	2%	3%
COc1ccc(NC(=O)C(Cc2ccccc2)NS(=O)(=O)c2ccc3c(c2)oc(=O)n3C)c(OC)c1 (configuration not stated)	nt	-16%	nt	nt	nt	nt
CCC(=O)Nc1ccc(NC(=O)c2cccc(OC)c2)nc1	?	-9%	23*	24*	0%	-5%
CC1=NN(C(=O)c2ccccc2)C(O)(c2ccc(Br)cc2)C1 (configuration not stated)	0%	-4%	44*	68*	4%	3%
COc1cc2c(cc1OC)C(c1ccccc1)CN(C)CC2 (configuration not stated)	nt	1%	nt	nt	0%	nt
Cc1nc2cnc(N(C)C)nc2n(CCc2ccccc2)c1=O	nt	nt	nt	nt	1%	nt
Clc1ccc(-c2cc(CSc3cccc(Cl)c3)on2)cc1	-2%	-1%	-1	3	-5%	-10%

Screens from PubChem BioAssay.
